Among the data in PubChem BioAssay (NCI) are growth values, retold here.

Values joined by “and” are separate entries in the source; they are usually repeats but may differ in a detail not shown here. Equal values may be shown once. This is part of a sample that, as a whole, favours compounds with a hit. Of some 83,000 tested, about 20% had one in any assay.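 Percent growth is the endpoint: 0 to 100 indicates growth inhibition (40 means 60% inhibition), 0 means no net growth, and negative values indicate cell death.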 Active and inactive are the calls of the source. Rule for the calls: active = growth percent below 10; inactive = the rest.

This assay deals with MDA-MB-468 breast. The experiment in a line: NCI-60 one-dose screen, 48 h (100 = growth as untreated, 0 = no growth, -100 = all killed). Conditions: 10 µM unless noted.
As for `CCCCOc1ccc(/C=C2/SC(N3CCCC3)=NC2=O)cc1`, the growth was 93.1% (inactive).
With `CCCCC1CCCC12NC(=O)NC2=O` (stereo not given) the figure was 112% (inactive).
For the molecule `CN1CCN(Cc2ccc3c(NNC(=O)c4ccccc4)nc4cc(F)ccc4n23)CC1`, the growth was -12.5% (active).
With `COc1cccc(C(=O)NCCCNc2cc(-c3cn(-c4ccccc4)nc3-c3cccc(OC)c3)ccn2)c1` the figure was 29.1% (inactive); with `Cc1ccc2cccc(OC(=O)Nc3cccc(C(F)(F)F)c3)c2n1`, 75.4% (inactive); with `CC(C)CCC[C@@H](C)[C@H]1CCC2C3=CCn4c(=O)ccc(=O)n4C3CC[C@@]21C` (stereo not given in full), -49% (active).
With `CCCCNc1ccc2c3c1cccc3c(=O)n1c3ccccc3nc21` the figure was -12.2% (active).
With `NS(=O)(=O)c1ccc(CN=C2NC(=O)S/C2=C\c2ccc(Br)cc2)cc1` the figure was 97.1% (inactive); with `O=C(NCCN1CCCC1)c1ccc(-c2nc3ccc4[nH]ncc4c3c3c2CCCC3)cc1`, -43.9% (active); with `CCOc1ccc(C(CN2CCOCC2)C(C)=O)cc1OC` (stereo not given), 13.9% (inactive).
Regarding `O=C1CCC23OC(c4ccccc4N12)C(O)C(O)C3O` (stereo not given), the growth was 114% (inactive).
Then `O=C(Nc1ccc(-c2nc3ccc(NC(=O)c4ccc(Cl)cc4)cc3[nH]2)cc1)c1ccc(Cl)cc1`, with -10.8% (active); and `COc1ccc2nc3cc(Cl)ccc3c(Nc3ccc(O)c(CN4CCCC4)c3)c2c1`, with -35.9% (active); and `C[n+]1cccc(NC(=O)c2ccc3ccc4ccc(C(=O)Nc5ccc[n+](C)c5)nc4c3n2)c1`, with -15.9% (active).
On to `Cc1ccc(C2CCCCC2)cc1Br`, for which the growth was 97% (inactive).
Take `Cc1nc2c(-c3cnc(N)nc3)nc(N3CCOCC3)nc2n1C(C)C`: the growth is -34.6% (active).
Then `CCN(CC)CCOC(=O)c1cc(OCc2ccccc2)c(OCc2ccccc2)c(OCc2ccccc2)c1`, with 44% (inactive).
Then `CCN1CCN(c2nc(C)cc(N(CCCNc3ccnc4cc(Cl)ccc34)Cc3ccco3)n2)CC1`, with 84.2% (inactive); and `NC1CC2(CCN(c3cnc(C(=O)Nc4cc(F)cc5cccnc45)cn3)CC2)C1`, with 50.6% (inactive).
With `O=C(CCCCC(=O)Nc1ccc2c(c1)/C(=C/c1ccc[nH]1)C(=O)N2)NO`, the growth was 49% (inactive).
With `O=C(Cn1nnc([N+](=O)[O-])n1)c1ccccc1` the figure was 99.2% (inactive); with `COc1cc(Nc2c(C#N)cnn3cc(-c4cnn(CC(C)(C)O)c4)cc23)ccc1Cl`, 65.1% (inactive); with `COc1ccc(Cl)c([N+](=O)[O-])c1`, 99.9% (inactive).
Then `COc1cc2c3c(n(CCCN4CCCC4)c(=O)c2cc1OC)-c1cc2c(cc1C3=O)OCO2`, with 84.1% (inactive); and `Cn1cc(-c2csc(-c3c[nH]c4ccccc34)n2)c2ccnc(Cl)c21`, with -9.03% (active); and `CCOP(=O)(O)OP(=O)(O)OCC`, with 107% (inactive).
Then `N#C/C(=C/c1c(O)ccc2ccccc12)C(N)=O`, with 97.3% (inactive); and `Clc1ccc([I+]c2ccc(Cl)cc2Cl)c(Cl)c1`, with -37.9% (active).
On to `COc1ccc(/C=N/NC(=O)Cn2nnc3ccccc32)cc1`, for which the growth was 103% (inactive).
Then `Cc1ccc2c(ccc3c[n+]4c5ccccc5ccc4n32)c1`, with -56.3% (active); and `O=C1c2ccccc2-c2nccc3cc(Cl)nc1c23`, with -87.2% (active).
With `CCN(CC)CCNc1ccc(C)c2sc3ccccc3c(=O)c12` (tested in a mixture with another compound) the figure was 11.8% (inactive) and 16.9% (inactive); with `CC1=NOC(=O)/C1=C\c1ccc(O)cc1`, 103% (inactive); with `CCSc1cnnc2ccccc12`, 105% (inactive).
Take `COc1ccc([C@H]2c3[nH]c4ccccc4c3C[C@@H]3C(=O)N(C4CCN(Cc5ccccc5)CC4)CC(=O)N23)c(OC)c1`: the growth is 63.4% (inactive).
For `O=C(Nc1cccc(-n2ccc3c(NC(=O)c4ccccc4)nccc32)c1)c1cc(N2CCOCC2)cc(C(F)(F)F)c1`, the growth was -32.3% (active).
With `Cc1cc(N(CCCNc2ccnc3cc(Cl)ccc23)Cc2ccc3c(c2)OCO3)nc(N2CCCCC2)n1` the figure was -45.2% (active); with `COC(=O)[C@@]12CC[C@@H](C)[C@]3(C[C@@H](c4ccoc4)OC3=O)[C@H]1CC[C@@H]1O[C@@]12C`, 106% (inactive); with `CC1(C)CC[C@]2(C(=O)N3CCNCC3)CC[C@]3(C)C(=CC[C@@H]4[C@@]5(C)CCC(=O)C(C)(C)[C@@H]5CC[C@]43C)[C@@H]2C1`, 105% (inactive).
Turning to `Oc1ccc(Cl)cc1-c1cc(-c2ccccc2Cl)[nH]n1`, the growth is 3.92% (active).
